Measured values from PubChem BioAssay (EPA / NIEHS).
Activity calls are given as the source filed them. The calls were made as follows: active = hit-call score of the fitted dose curve at least 0.9, where 1 is the maximum; inactive = score below 0.9.

Assays:
Conditions in all cases: mRNA level, 48 h; actives raise or lower the signal
Caspase-3 (Homo sapiens) = Caspase-3 (Homo sapiens) (UniProt P42574); assay: LTEA_HepaRG_CASP3: Life Technologies and Expression Analysis (LTEA) Assay for cysteine-aspartic acid protease (CASP3) using HepaRG (AID 2283477)
Chain of Caspase-3 (Homo sapiens) (P42574 whole entry, looked up): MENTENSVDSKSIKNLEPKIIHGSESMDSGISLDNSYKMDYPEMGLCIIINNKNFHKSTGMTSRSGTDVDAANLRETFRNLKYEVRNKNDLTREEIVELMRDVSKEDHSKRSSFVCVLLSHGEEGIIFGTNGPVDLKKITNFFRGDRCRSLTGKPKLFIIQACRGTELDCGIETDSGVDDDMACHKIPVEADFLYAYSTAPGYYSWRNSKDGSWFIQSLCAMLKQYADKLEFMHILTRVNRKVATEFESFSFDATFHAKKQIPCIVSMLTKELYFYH
Method in brief: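 In HepaRG liver cells dosed for 48 h at up to 100 uM (eight-point, duplicate), CASP3 expression changes are scored by qRT-PCR. Activity is fitted in both directions with 0.5% DMSO as baseline.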

[1] = read-out: Cytochrome P450 (CYP24A1), CYP24A1 (gene 1591); assay: LTEA_HepaRG_CYP24A1: Life Technologies and Expression Analysis (LTEA) Assay for Cytochrome P450 (CYP24A1) using HepaRG (AID 2283478)
Method in brief: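 Human liver HepaRG cultures receive each chemical for 48 h across an eight-point half-log series topping at 100 uM in 0.5% DMSO. Induction or suppression of CYP24A1 mRNA is scored relative to vehicle after housekeeping-gene normalization.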

[2] = read-out: Cytochrome P450 (CYP1A2), CYP1A2 (gene 1544); assay: LTEA_HepaRG_CYP1A2: Life Technologies and Expression Analysis (LTEA) Assay for Cytochrome P450 (CYP1A2) using HepaRG (AID 2283479)
Method in brief: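 Assesses CYP1A2 mRNA in human HepaRG liver cells after 48 h chemical exposure at up to 100 uM. Values come from qRT-PCR with bidirectional curve fitting relative to DMSO.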

[3] = read-out: Cytochrome P450 (CYP2B6), CYP2B6 (gene 1555); assay: LTEA_HepaRG_CYP2B6: Life Technologies and Expression Analysis (LTEA) Assay for Cytochrome P450 (CYP2B6) using HepaRG (AID 2283481)
Method in brief: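 Using 48 h treatment of HepaRG cells in serum-free induction medium, concentrations spanned half-log steps from 100 uM in 0.5% DMSO vehicle. CYP2B6 mRNA induction or loss is scored by qRT-PCR against DMSO.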

[4] = read-out: Cytochrome P450 2C19 (Homo sapiens) (UniProt P33261); assay: LTEA_HepaRG_CYP2C19: Life Technologies and Expression Analysis (LTEA) Assay for CYP2C19 using HepaRG (AID 2283482)
Method in brief: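 Human HepaRG liver cells received test chemicals for 48 h (highest 100 uM, half-log dilutions in 0.5% DMSO). CYP2C19 mRNA induction or loss is read by multiplexed qRT-PCR and fitted in both directions versus vehicle.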

CYP2C8 (gene 1558) = assay: LTEA_HepaRG_CYP2C8: Life Technologies and Expression Analysis (LTEA) Assay for CYP2C8 using HepaRG (AID 2283483)
Method in brief: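 CYP2C8 expression measured by TaqMan qRT-PCR and normalized to three housekeeping genes. HepaRG cultures were treated for 48 h with an eight-point half-log series topping at 100 uM, vehicle 0.5% DMSO, duplicates; fitted both directions against DMSO.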

CYP2C9 (gene 1559) = assay: LTEA_HepaRG_CYP2C9: Life Technologies and Expression Analysis (LTEA) Assay for CYP2C9 using HepaRG (AID 2283484)
Method in brief: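 CYP2C9 transcript level, quantified by TaqMan qRT-PCR against three housekeeping genes, was fitted bidirectionally relative to 0.5% DMSO. HepaRG cultures were treated 48 h, in duplicate, at eight half-log concentrations topping at 100 uM.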

CYP2E1 (gene 1571) = assay: LTEA_HepaRG_CYP2E1: Life Technologies and Expression Analysis (LTEA) Assay for CYP2E1 using HepaRG (AID 2283485)
Method in brief: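 Assay uses 48 h exposure of HepaRG hepatic cells, eight concentrations to 100 uM. Expression of CYP2E1 is quantified by TaqMan qRT-PCR with ACTB, GAPDH and POLR2A normalization; curves fitted in both directions relative to vehicle.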

CYP4A11 (gene 1579) = assay: LTEA_HepaRG_CYP4A11: Life Technologies and Expression Analysis (LTEA) Assay for CYP4A11 using HepaRG (AID 2283486)
Method in brief: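 Readout is CYP4A11 mRNA induction or suppression (qRT-PCR, ACTB/GAPDH/POLR2A normalization) in human HepaRG cells after 48 h chemical treatment, concentrations to 100 uM in 0.5% DMSO, fitted bidirectionally against vehicle.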

[5] = read-out: Cytochrome P450 3A4 (Homo sapiens) (UniProt P08684); assay: LTEA_HepaRG_CYP3A4: Life Technologies and Expression Analysis (LTEA) Assay for CYP3A4 using HepaRG (AID 2283487)
Method in brief: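 CYP3A4 transcript measured by TaqMan qRT-PCR and normalized to three housekeeping genes after 48 h chemical exposure of human HepaRG cells. Top concentration 100 uM, half-log steps, 0.5% DMSO vehicle; gain or loss fitted against DMSO baseline.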

[6] = read-out: DNA damage-inducible transcript 3 (DDIT3), DDIT3 (gene 1649); assay: LTEA_HepaRG_DDIT3: Life Technologies and Expression Analysis (LTEA) Assay for DNA damage-inducible transcript 3 (DDIT3) using HepaRG (AID 2283488)
Method in brief: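 Eight-point concentration-response (100 uM highest, half-log dilutions) in HepaRG, 48 h, duplicate wells. Endpoint: qRT-PCR mRNA, normalized (ACTB, GAPDH, POLR2A), bidirectional fitting with DMSO as baseline.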

[7] = read-out: Pro-epidermal growth factor (Homo sapiens) (UniProt P01133); assay: LTEA_HepaRG_EGF: Life Technologies and Expression Analysis (LTEA) Assay for Epidermal growth factor (EGF) using HepaRG (AID 2283489)
Method in brief: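 EGF expression changes in human HepaRG cells are scored by bidirectional fitting relative to 0.5% DMSO controls. Chemicals are tested at eight half-log concentrations up to 100 uM for 48 h in serum-free induction medium.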

[8] = read-out: Early growth response protein 1 (EGR1) transcription factor, EGR1 (gene 1958); assay: LTEA_HepaRG_EGR1: Life Technologies and Expression Analysis (LTEA) Assay for Early growth response protein 1 (EGR1) transcription factor using HepaRG (AID 2283490)
Method in brief: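 EGR1 transcript levels quantified by qRT-PCR (Fluidigm arrays) against three housekeeping genes after 48 h chemical exposure of HepaRG cells. Eight-point half-log series topping at 100 uM, 0.5% DMSO vehicle, analyzed for gain or loss.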

[9] = read-out: Ezrin (EZR), EZR (gene 7430); assay: LTEA_HepaRG_EZR: Life Technologies and Expression Analysis (LTEA) Assay for Ezrin (EZR) using HepaRG (AID 2283491)
Method in brief: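 HepaRG, 48 h chemical exposure, 8-pt half-log series from 100 uM, 0.5% DMSO vehicle, duplicates. Read-out: EZR mRNA by TaqMan qRT-PCR (Fluidigm array), housekeeping-normalized; bidirectional curve fit vs DMSO baseline.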

[10] = read-out: Cytochrome P450 3A7 (Homo sapiens) (UniProt P24462); assay: LTEA_HepaRG_CYP3A7: Life Technologies and Expression Analysis (LTEA) Assay for CYP3A7 using HepaRG (AID 2283492)
Method in brief: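 Cells were thawed, plated, cultured 48 h, then treated for a further 48 h with chemicals (eight-point half-log series from 100 uM, 0.5% DMSO). RNA was isolated and CYP3A7 expression quantified by qRT-PCR normalised to ACTB, GAPDH and POLR2A.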

CYP3A5 (gene 1577) = assay: LTEA_HepaRG_CYP3A5: Life Technologies and Expression Analysis (LTEA) Assay for CYP3A5 using HepaRG (AID 2283493)
Method in brief: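 Readout was CYP3A5 mRNA by qRT-PCR. HepaRG cultures were exposed for 48 h in serum-free induction medium to chemicals at up to 100 uM, and responses were fitted in both directions relative to DMSO vehicle.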

[11] = read-out: Fatty Acid-Binding Protein 1 (FABP1), FABP1 (gene 2168); assay: LTEA_HepaRG_FABP1: Life Technologies and Expression Analysis (LTEA) Assay for Fatty Acid-Binding Protein 1 (FABP1) using HepaRG (AID 2283494)
Method in brief: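 FABP1 expression by TaqMan qRT-PCR, normalised to three housekeeping genes, in HepaRG cells after 48 h chemical treatment. Eight-point half-log series topping at 100 uM in 0.5% DMSO, duplicates; gain or loss fitted relative to vehicle.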

[12] = read-out: Cytochrome P450 4A22 (Homo sapiens) (UniProt Q5TCH4); assay: LTEA_HepaRG_CYP4A22: Life Technologies and Expression Analysis (LTEA) Assay for Cytochrome P450 4A22 (CYP4A22) using HepaRG (AID 2283495)
Method in brief: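 Cryopreserved HepaRG cells, plated and cultured 48 h, then switched to serum-free induction medium and treated 48 h (duplicates, up to 100 uM, half-log steps, 0.5% DMSO). Expression change of CYP4A22 was fitted bidirectionally against vehicle.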

[13] = read-out: Cytochrome P450 7A1 (Homo sapiens) (UniProt P22680); assay: LTEA_HepaRG_CYP7A1: Life Technologies and Expression Analysis (LTEA) Assay for Cytochrome P450 7A1 (CYP7A1) using HepaRG (AID 2283496)
Method in brief: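 Using 0.5% DMSO as vehicle and baseline, chemicals were tested in duplicate over an 8-point range from 100 uM on HepaRG cells for 48 h; qRT-PCR signals were normalised to ACTB, GAPDH and POLR2A.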

[14] = read-out: cysteine-aspartic acid protease (CASP8), CASP8 (gene 841); assay: LTEA_HepaRG_CASP8: Life Technologies and Expression Analysis (LTEA) Assay for cysteine-aspartic acid protease (CASP8) using HepaRG (AID 2283480)
Method in brief: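 CASP8 transcript measured by TaqMan qRT-PCR with ACTB/GAPDH/POLR2A normalization, after 48 h chemical exposure of HepaRG cells in serum-free induction medium. Eight concentrations, top 100 uM, half-log steps, 0.5% DMSO vehicle; fits in both directions versus DMSO.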

Measured: AC50

Chain of Cytochrome P450 3A7 (Homo sapiens) (P24462 whole entry, looked up): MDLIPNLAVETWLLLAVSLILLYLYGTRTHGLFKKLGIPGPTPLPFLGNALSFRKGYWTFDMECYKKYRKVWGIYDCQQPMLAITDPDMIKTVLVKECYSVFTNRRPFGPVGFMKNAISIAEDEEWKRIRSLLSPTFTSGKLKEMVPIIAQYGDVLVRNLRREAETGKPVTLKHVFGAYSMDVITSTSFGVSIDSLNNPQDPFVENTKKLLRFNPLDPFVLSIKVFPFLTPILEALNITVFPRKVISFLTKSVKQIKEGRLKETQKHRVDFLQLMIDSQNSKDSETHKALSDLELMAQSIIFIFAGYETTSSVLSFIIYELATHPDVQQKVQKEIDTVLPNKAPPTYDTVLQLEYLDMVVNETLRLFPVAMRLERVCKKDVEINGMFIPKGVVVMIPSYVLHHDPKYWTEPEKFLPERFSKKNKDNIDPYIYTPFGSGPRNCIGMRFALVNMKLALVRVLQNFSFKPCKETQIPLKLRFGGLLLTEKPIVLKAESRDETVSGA
Chain of Cytochrome P450 3A4 (Homo sapiens) (P08684 whole entry, looked up): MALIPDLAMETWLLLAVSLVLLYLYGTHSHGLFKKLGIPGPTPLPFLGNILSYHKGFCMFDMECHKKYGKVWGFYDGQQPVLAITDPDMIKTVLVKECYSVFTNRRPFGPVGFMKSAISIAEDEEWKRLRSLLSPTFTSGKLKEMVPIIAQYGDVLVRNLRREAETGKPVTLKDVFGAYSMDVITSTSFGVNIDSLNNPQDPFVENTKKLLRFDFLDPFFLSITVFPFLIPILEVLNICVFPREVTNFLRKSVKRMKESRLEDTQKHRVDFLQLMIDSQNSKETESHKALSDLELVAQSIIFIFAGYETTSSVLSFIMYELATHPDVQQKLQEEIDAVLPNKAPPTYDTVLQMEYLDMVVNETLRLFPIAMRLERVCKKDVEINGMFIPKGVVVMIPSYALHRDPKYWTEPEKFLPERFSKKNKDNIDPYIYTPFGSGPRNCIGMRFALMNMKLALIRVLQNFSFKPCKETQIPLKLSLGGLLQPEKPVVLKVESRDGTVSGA
Chain of Cytochrome P450 2C19 (Homo sapiens) (P33261 whole entry, looked up): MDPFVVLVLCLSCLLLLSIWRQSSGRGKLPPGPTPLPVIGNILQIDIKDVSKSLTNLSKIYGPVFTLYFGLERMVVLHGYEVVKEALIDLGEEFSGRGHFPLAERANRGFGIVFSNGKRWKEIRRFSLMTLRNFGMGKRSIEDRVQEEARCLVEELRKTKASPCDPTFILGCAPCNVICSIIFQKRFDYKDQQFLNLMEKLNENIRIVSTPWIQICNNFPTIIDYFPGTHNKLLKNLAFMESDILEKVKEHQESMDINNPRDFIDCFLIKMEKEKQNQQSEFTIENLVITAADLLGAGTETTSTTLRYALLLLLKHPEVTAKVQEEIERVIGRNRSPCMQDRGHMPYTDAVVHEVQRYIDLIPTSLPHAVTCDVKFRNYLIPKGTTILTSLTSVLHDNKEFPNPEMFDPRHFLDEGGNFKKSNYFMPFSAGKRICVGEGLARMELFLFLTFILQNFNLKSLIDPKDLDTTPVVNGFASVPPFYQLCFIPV

CC(=O)OC[C@H]1O[C@@](COC(C)=O)(O[C@H]2O[C@H](COC(C)=O)[C@@H](OC(C)=O)[C@H](OC(C)=O)[C@H]2OC(C)=O)[C@@H](OC(C)=O)[C@@H]1OC(C)=O
not listed: [14]
inactive: all other assays above

CCCCCCCCCCCCc1ccccc1
not listed: [14]
inactive: all other assays above

CCCCC(CC)COC(=O)c1ccc(C(=O)OCC(CC)CCCC)cc1 (stereo not drawn)
not listed: CYP2C9 (gene 1559) | [12]
inactive: all other assays above

CN(C)c1ccc(N=NS(=O)(=O)O)cc1
active: [2] 13.8 µM | CYP2C8 (gene 1558) 2.62 µM | CYP2E1 (gene 1571) 22 µM | [11] 50 µM | [12] 9.92 µM | [13] 2.51 µM
not listed: CYP3A5 (gene 1577)
inactive: all other assays above

O=C1CCCCCN1
not listed: [12]
inactive: all other assays above

CC1=CC(=O)CC(C)(C)C1
not listed: [12]
inactive: all other assays above
